{"source": "ChEMBL document CHEMBL3988442", "about": "“University of Dundee, Small-Polar-MMV Screening Library” (2021)", "note": "The whole screen tested about 53,000 compounds, of which about 900 (1.7%) showed an effect of 50% or more. The sample as a whole holds a higher share of strong results than the screen did.", "data": [{"test_system": "Mycobacterium tuberculosis", "assay": "Cornell - Phenotypic assay to identify agents that inhibit growth of Mycobacterium tuberculosis", "format": "functional", "parameters": "scale not given: direction of the effect not stated beside the values", "conditions": "10 mM as filed; unlikely as a test dose", "units": {"Percent Effect": "%"}, "values": [{"smiles": "NC(=O)NC(=O)CCN(Cc1ccccc1)CC1CCOCC1", "Percent Effect": 53.84}, {"smiles": "CC(=O)c1ccc(N2CCCC(CO)(Cc3ccccc3C)C2)nc1", "note": "(stereo unspecified)", "Percent Effect": 13.02}, {"smiles": "Cn1c2ccccc2c2ncn(CCCN3CCOCC3)c(=O)c21", "Percent Effect": -22.77}, {"smiles": "c1ccc2sc(N3CCC4(CCCN4Cc4ncc[nH]4)CC3)nc2c1", "Percent Effect": 60.65}, {"smiles": "Cc1nc(CN2CCC(N(C)Cc3nnc(C4CC4)n3C)C2)cs1", "note": "(stereo unspecified)", "Percent Effect": 55.81}, {"smiles": "Cn1cccc1C(O)CNC(=O)COc1ccccc1F", "note": "(stereo unspecified)", "Percent Effect": 31.15}, {"smiles": "COc1ccccc1C1CC(=O)Nc2c1c(=O)[nH]n2C1CCCC1", "note": "(stereo unspecified)", "Percent Effect": 42.49}, {"smiles": "CCc1nnc(Nc2cc(C)nc(C3CN(C(=O)C(C)C)CCO3)c2)s1", "note": "(stereo unspecified)", "Percent Effect": 1.783}, {"smiles": "Nc1ncc2c(n1)CN(C1CCCC1)C2=O", "Percent Effect": 100.2}, {"smiles": "COCC(C)NC(=O)CCCn1cnc2ccccc2c1=O", "note": "(stereo unspecified)", "Percent Effect": 7.524}, {"smiles": "COc1ccccc1NC(=O)CC(C)NCc1scnc1C", "note": "(stereo unspecified)", "Percent Effect": -11.77}, {"smiles": "Cc1ocnc1CNC(=O)Nc1ccc(N2CCOC(C)C2)cc1", "note": "(stereo unspecified)", "Percent Effect": 104}, {"smiles": "CC(=O)N1CCC(c2nccnc2Nc2ncc(C)s2)CC1", "Percent Effect": 21.23}, {"smiles": "Cc1cc(NC(=O)NCc2nncn2C)ccc1OC(C)C", "Percent Effect": -0.4289}, {"smiles": "O=C(Nc1ccccn1)NC(CCCO)c1ccccc1", "note": "(stereo unspecified)", "Percent Effect": -24.69}, {"smiles": "Cc1cccc(-c2nccnc2C2CCN(C)CC2)c1C", "Percent Effect": -15.39}, {"smiles": "CC(C)c1nccn1-c1nccnc1C1CCCN1Cc1cccnc1", "note": "(stereo unspecified)", "Percent Effect": -9.727}, {"smiles": "NC1(c2nc(-c3cccs3)cc(=O)[nH]2)CCCC1", "Percent Effect": -47.24}, {"smiles": "COC(=O)[C@]12CNC[C@H]1CN(Cc1nc(C)c[nH]1)C2", "Percent Effect": -13.35}, {"smiles": "COCCCNC(=O)Nc1ncc(-c2cccc(OC)c2)n1CCOC", "Percent Effect": 20.98}, {"smiles": "NC(=O)c1cc2c(nc1Oc1ccccc1CN1CCCCC1)CCC2", "Percent Effect": 23.43}, {"smiles": "Fc1ccc(NCc2ncc[nH]2)cc1Br", "Percent Effect": 55.27}, {"smiles": "CC1(c2ccccc2)CCCN(Cc2cncn2C2CC2)C1", "note": "(stereo unspecified)", "Percent Effect": -6.001}, {"smiles": "CC(C)(C)c1n[nH]cc1CNCC1CCN(C2CC2)C1.Cl", "note": "(stereo unspecified)", "Percent Effect": 94.59}, {"smiles": "CN1CCC(c2cc(CCO)ncn2)C1", "note": "(stereo unspecified)", "Percent Effect": -9.182}, {"smiles": "Cc1nn(C)c(N(C)C)c1CNC(C)Cc1c(F)cccc1F", "note": "(stereo unspecified)", "Percent Effect": 29.42}, {"smiles": "CC(=O)NCC(=O)N1Cc2nccn2CC(Cn2cccn2)C1", "note": "(stereo unspecified)", "Percent Effect": 8.126}, {"smiles": "Cc1noc(C)c1C(C)NC(=O)N1CCN(c2cccs2)CC1", "note": "(stereo unspecified)", "Percent Effect": 32.97}, {"smiles": "Cc1cccnc1NCCNC(=O)c1cnc(-c2cccs2)nc1O", "Percent Effect": 19.3}, {"smiles": "CO[C@@H]1CCN(Cc2nccs2)C[C@@H]1Cc1ccccc1.O=C(O)C(F)(F)F", "Percent Effect": 17.77}, {"smiles": "CNC(=O)c1cc(C)nc(C2(C)CCCN2c2cc(C)ncn2)n1", "note": "(stereo unspecified)", "Percent Effect": -3.041}, {"smiles": "Cc1nn(CCO)c(C)c1CNC1CCOc2ccccc21.Cl", "note": "(stereo unspecified)", "Percent Effect": 28.69}, {"smiles": "N#Cc1ncn(CCS(=O)(=O)c2ccc(Cl)cc2)n1", "Percent Effect": -29.79}, {"smiles": "CS(=O)(=O)N1CC[C@]2(O)CCN(CCCC(=O)c3ccccc3)C[C@@H]2C1", "Percent Effect": 2.425}, {"smiles": "CNC(C)Cc1ccccc1Sc1ccc(O)cc1.Cl", "note": "(stereo unspecified)", "Percent Effect": 105.4}, {"smiles": "Cc1cn2c(n1)CCC(NC(=O)c1oc(Br)cc1C)C2", "note": "(stereo unspecified)", "Percent Effect": -43.16}, {"smiles": "Cc1ccc(NC(=O)CNc2cccc(C(N)=O)c2C)c(C)c1", "Percent Effect": -29.06}, {"smiles": "CC(C)(C)c1csc(CCNC(=O)C(c2ccccc2)n2cnnn2)n1", "note": "(stereo unspecified)", "Percent Effect": 11.39}, {"smiles": "CN(C)Cc1cccc(-c2cccnc2C(=O)NCc2ccco2)c1", "Percent Effect": 0.1793}, {"smiles": "Cc1ncc2c(n1)CN(CC(=O)Nc1cccnc1)CC2", "Percent Effect": -17.74}, {"smiles": "Cc1nc(-n2nc(C3CC3)cc2NC(=O)C(C)C)[nH]c(=O)c1C", "Percent Effect": 77.31}, {"smiles": "Cc1cc(C)n(CC2CCCN2C(=O)c2ccc3nnc(C)n3c2)n1", "note": "(stereo unspecified)", "Percent Effect": 12.74}, {"smiles": "O=C(CCn1cccn1)N1CC[C@@H](c2ccc3ccccc3c2)[C@H](O)C1", "Percent Effect": -1.48}, {"smiles": "Cc1nc(NCc2ccccc2)cc(C(C)Cn2nc(C)c(C)c2C)n1", "note": "(stereo unspecified)", "Percent Effect": 27.52}, {"smiles": "Cc1cccc(-c2nc(CN3CC(n4nc(C)cc4C)C3)no2)c1", "Percent Effect": 18.28}, {"smiles": "Cc1nn(C)c(N(C)C)c1CNC1CCCCNC1=O", "note": "(stereo unspecified)", "Percent Effect": 63.11}, {"smiles": "COc1ccc(C(=O)N2CCCC(C)C2)cc1F", "note": "(stereo unspecified)", "Percent Effect": -4.81}, {"smiles": "COCc1nnc(C(=O)N2CCCC(O)C2)o1", "note": "(stereo unspecified)", "Percent Effect": -16.94}, {"smiles": "Cc1nc(C)n(CC2CCCN(CCOc3ccccc3F)C2)n1", "note": "(stereo unspecified)", "Percent Effect": -21.82}, {"smiles": "Cc1cc(C(=O)CN2CCN(c3nccs3)CC2)c(C)n1C1CC1", "Percent Effect": 7.889}, {"smiles": "Cc1cc(N(C)CC2COc3ccccc3O2)nc(N)n1", "note": "(stereo unspecified)", "Percent Effect": 18.45}, {"smiles": "CC(C)C[C@H](N)COc1cccc(F)c1Oc1cccc(Cl)c1", "Percent Effect": 106.7}, {"smiles": "CS(=O)(=O)c1snnc1C1CCN(Cc2cccc(O)c2)CC1", "Percent Effect": -3.307}, {"smiles": "COc1cc(C2Nc3cc(Cl)ccc3C3=NCCN32)ccc1O", "note": "(stereo unspecified)", "Percent Effect": 80.22}, {"smiles": "COCCC(=O)N1CCCC1c1nc(C)c2c(n1)N(C)C(=O)CC2", "note": "(stereo unspecified)", "Percent Effect": 9.481}, {"smiles": "CC(C)c1cc(C(=O)N2CCN(c3ccncc3)CC2)n(C)n1", "Percent Effect": 12.8}, {"smiles": "c1ccc(N(CCn2cncn2)CC2CC2)cc1", "Percent Effect": -28.11}, {"smiles": "CCN1CCN(Cc2c(C3CCCC3)[nH]c3ncccc23)CC1", "Percent Effect": 74.68}, {"smiles": "COc1ccc(CNC(=O)CNc2ccccc2OC)cc1", "Percent Effect": 22.93}, {"smiles": "COCCN(C)CC(=O)N1C[C@@H](C)[C@](O)(C(C)C)C1", "Percent Effect": 28.76}, {"smiles": "Cc1nc([C@@H]2C[C@@H]3CCN(C(=O)Cc4cccc(F)c4)C[C@H]3O2)no1", "Percent Effect": 16.61}, {"smiles": "Cc1nn(C)cc1-c1cc(C(F)(F)F)nc(NC2CCN(C)CC2)n1", "Percent Effect": 11.83}, {"smiles": "Cc1nc(CN2CCO[C@@H]3CN(C(=O)CC4CC4)CC[C@@H]3C2)cs1", "Percent Effect": 21.81}, {"smiles": "O=C1NCC(C(=O)Nc2ncc(Cc3ccccc3)s2)N1", "note": "(stereo unspecified)", "Percent Effect": -21.97}, {"smiles": "Cc1nnc(CN2CCCC2c2ccsc2)o1", "note": "(stereo unspecified)", "Percent Effect": 14.43}, {"smiles": "CC(NC(=O)N1CCN(c2ccc(Cl)cc2)CC1)C(=O)N1CCSCC1", "note": "(stereo unspecified)", "Percent Effect": 21.43}, {"smiles": "Cc1nc(-c2ccncc2)ncc1C(C)NC(=O)CN1CCOC1=O", "note": "(stereo unspecified)", "Percent Effect": -51.46}, {"smiles": "O=C(Cn1ccnc1)N1C[C@@H]2CC[C@H](Oc3ccccc3F)[C@@H]2C1", "Percent Effect": -34.19}, {"smiles": "CCN(CC1CCCO1)C(=O)Nc1cc(OC)c(OC)cc1C", "note": "(stereo unspecified)", "Percent Effect": 69.91}, {"smiles": "COc1ccncc1NCc1cscn1", "Percent Effect": 26.83}, {"smiles": "CC(C)CCc1n[nH]c(C(=O)O)c1I", "Percent Effect": 42.63}, {"smiles": "C=Cn1ncc(CN2C[C@@H]3CCCN3C[C@@H]2CCSC)c1C", "Percent Effect": -11.11}, {"smiles": "CCc1nc(C(=O)N(CC)CC(=O)N(C)C)nn1-c1ccccc1Cl", "Percent Effect": 10.69}, {"smiles": "O=C(CNc1cc(-n2cnnn2)ccc1F)Nc1cc(F)ccc1F", "Percent Effect": 3.475}, {"smiles": "Cc1cccnc1CN(C)C(C(=O)O)c1ccc(-c2ccn[nH]2)cc1", "note": "(stereo unspecified)", "Percent Effect": 83.57}, {"smiles": "O=C(NC[C@@H]1CCCO1)c1cccnc1N1CCCC1c1ccccc1", "note": "(stereo partly specified)", "Percent Effect": 4.902}, {"smiles": "COc1ccc(CN2CCC3(CC(C(=O)NCC(C)C)=NO3)C2)cc1", "note": "(stereo unspecified)", "Percent Effect": 19.34}, {"smiles": "Cn1cc(CN(Cc2ccccn2)Cc2ccccc2Cl)cn1", "Percent Effect": 9.224}, {"smiles": "Cc1nn(CC(=O)N2CCN(c3ccc(F)cc3)CC2)c(C)c1Cl", "Percent Effect": -1.208}, {"smiles": "NC(=O)C1(CCCc2ccccn2)CCCN(Cc2ncc[nH]2)C1", "note": "(stereo unspecified)", "Percent Effect": -6.495}, {"smiles": "O=C(COc1coc(CN2CCCCCC2)cc1=O)c1ccccc1", "Percent Effect": -10.82}, {"smiles": "Cc1ccc(-c2nc(CN3CCn4c(C)nnc4C3)co2)cc1", "Percent Effect": -23.96}, {"smiles": "Cc1nn(C)c(N(C)C)c1CNCC(O)COc1ccccc1.Cl", "note": "(stereo unspecified)", "Percent Effect": 25.02}, {"smiles": "CC(C)(C)C(=O)NCCC(=O)NC(C)(C)c1ccc2c(c1)OCO2", "Percent Effect": 11.96}, {"smiles": "Cc1cc(NCc2cccc(C#N)c2)ccc1Br", "Percent Effect": 50.78}, {"smiles": "Cc1nn(C)cc1-c1cc(C(=O)NCC(C)(C)c2cccc(F)c2)n[nH]1", "Percent Effect": 26.97}, {"smiles": "NCCc1nc(N(Cc2nccs2)C2CC2)c2ccccc2n1", "Percent Effect": -24.34}, {"smiles": "COc1ccc(CN2CCC3(CCCN(C)C3=O)C2)c(OC)c1C", "note": "(stereo unspecified)", "Percent Effect": 52.12}, {"smiles": "CNC(=O)C(C)CN(C)C(=O)Nc1cc(F)cc(Br)c1", "note": "(stereo unspecified)", "Percent Effect": 72.87}, {"smiles": "Cc1nc(C)n(CC(=O)N2CCCC(c3cc4ccccc4cn3)C2)n1", "note": "(stereo unspecified)", "Percent Effect": -16.13}, {"smiles": "CS(=O)(=O)NCCNCc1ccc(Br)s1.Cl", "Percent Effect": -4.859}, {"smiles": "CN(C)CCNc1cc(-c2ccccc2C(N)=O)c2cc[nH]c2n1", "Percent Effect": -19.65}, {"smiles": "CNc1nc(C(=O)NCc2cccnc2N(C)C2CCCCC2)cs1", "Percent Effect": 51.53}, {"smiles": "Cc1ccccc1N1CCN(c2cc(N(C)C)ncn2)C(C)C1", "note": "(stereo unspecified)", "Percent Effect": 75.02}, {"smiles": "O=C(OCc1ccccc1)c1cccc(NC(=O)C2COCCO2)c1", "note": "(stereo unspecified)", "Percent Effect": -2.465}, {"smiles": "CC(CO)NC(=O)c1ccc(NCc2ccc(F)c(F)c2)cc1", "note": "(stereo unspecified)", "Percent Effect": 4.78}, {"smiles": "CO[C@@H]1CCN(C(=O)Cc2cccc(F)c2)[C@H]1Cc1cccnc1.O=C(O)C(F)(F)F", "Percent Effect": -8.358}, {"smiles": "CNC(=O)c1cnn2c(C3CCCN3)ccnc12", "note": "(stereo unspecified)", "Percent Effect": -26.66}, {"smiles": "O=S(=O)(Nc1cnc(N2CCOCC2)nc1)c1cccc(F)c1", "Percent Effect": 17.36}, {"smiles": "COc1ccc(-n2ccc(CNCc3ccc(OC)c(O)c3)n2)cc1", "Percent Effect": 31.15}, {"smiles": "CN(C)CCN1C(=O)CCC12CCN(C(=O)c1cccnc1)CC2.O=C(O)C(F)(F)F.O=C(O)C(F)(F)F", "Percent Effect": 1.557}]}]}
